Source: PubChem BioAssay
Compounds with a hit are over-represented: about 0.39% of the library has one in this group of screens.
Anesthetic bind – qHTS Assay for Identification of Novel General Anesthetics; Ferritin light chain (Equus caballus), P02791; apoferritin/1-aminoanthracene competitive binding, fluorescence; Potency, µM (doses to about 77.5 µM), for inactives: at the top dose activity change, negative = displacement, actives largely listed as inhibitors; 350,000 compounds, 0.074% hits; note: potency is the fitted concentration of half-maximal effect; % is set by controls: 0 for no effect and ±100 for the full control effect; nearly all actives have a fitted effect of over 20% in size
Target sequence (P02791 2-175 limits assumed): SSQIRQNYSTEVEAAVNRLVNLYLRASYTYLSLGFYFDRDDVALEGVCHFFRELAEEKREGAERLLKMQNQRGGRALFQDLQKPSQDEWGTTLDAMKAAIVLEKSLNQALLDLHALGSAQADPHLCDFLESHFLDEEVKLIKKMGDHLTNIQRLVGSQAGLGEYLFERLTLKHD
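Probe: 1-aminoanthracene (50% saturated, PBS). Protein: horse-spleen apoferritin, 10 uM. Incubation: 10 min, room temperature. Detection: 380 nm excitation, 535 nm emission. Analysis: normalized response, four-parameter Hill.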
MmCpn inh – Inhibitors of TCP-1 ring complex (TRiC) of Methanococcus maripaludis (MmCpn): qHTS; Potency, µM (top dose mostly 76.9 µM), for the others: at the highest dose activity, negative = inhibition, actives largely listed as inhibitors; AID 504842, 2011; purified Mm-Cpn ATPase, ADP Transcreener TR-FRET; 330,000 compounds, 0.031% hits; note: potency is the fitted concentration of half-maximal effect; % is set by controls: 0 for no effect and ±100 for the full control effect; nearly all actives have a fitted effect of over 80% in size
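25 nM Mm-CPN + cpd, 10 min 37°C; + 10 uM ATP, 30 min 37°C; buffer 30 mM Tris pH 7.4, 100 mM KCl, 5 mM MgCl2, 1 mM DTT; Transcreener ADP HTRF detection 30 min RT.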
CCT modulator – High-Throughput Screening for Modulators of Cytosolic Chaperonin Activity; purified chaperonin ATPase assay, HTRF ADP detection, 30 min; activity change, % (test concentration not listed), hits read low; 360,000 compounds, 0.3% hits; AID 651819, 2012; in the data active = activity change below about -30%; note: % is set by controls: 0 for no effect and ±100 for the full control effect
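First, chaperonin was dispensed at 40 nM or 20 nM final depending on batch activity. Next, compounds were pinned at 76 uM and ATP added at 10 uM. After 30 min at 37 °C, ADP detection reagents ran 30 min at ambient temperature.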
ERG Ets-DNA blk – qHTS for Small Molecule Inhibitors of the ERG Ets/DNA interaction | Transcriptional regulator ERG (Homo sapiens), P11308 | fluorescence polarization, His-ERG Ets domain / labelled DNA | Potency, µM (doses to about 76.9 µM), without a hit: at the top dose FP activity, negative = inhibition, most hits filed as inhibitors | 370,000 compounds, 0.028% hits; active = well fitted inhibition curve with a large enough effect in the polarisation, with a control signal flat; inconclusive = small, poorly fitted or top-dose-only effect, or effect the other way, or a change in a side signal; inactive = no such curve, though single readings can be large or run the other way; the % refers to the polarisation;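 note: polarization taken with two DNA probes labelled with fluorescein and Texas red; potency is the fitted concentration of half-maximal effect; % of control where 0% means no effect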
Target sequence (P11308 whole entry, looked up, the tested form may be a part): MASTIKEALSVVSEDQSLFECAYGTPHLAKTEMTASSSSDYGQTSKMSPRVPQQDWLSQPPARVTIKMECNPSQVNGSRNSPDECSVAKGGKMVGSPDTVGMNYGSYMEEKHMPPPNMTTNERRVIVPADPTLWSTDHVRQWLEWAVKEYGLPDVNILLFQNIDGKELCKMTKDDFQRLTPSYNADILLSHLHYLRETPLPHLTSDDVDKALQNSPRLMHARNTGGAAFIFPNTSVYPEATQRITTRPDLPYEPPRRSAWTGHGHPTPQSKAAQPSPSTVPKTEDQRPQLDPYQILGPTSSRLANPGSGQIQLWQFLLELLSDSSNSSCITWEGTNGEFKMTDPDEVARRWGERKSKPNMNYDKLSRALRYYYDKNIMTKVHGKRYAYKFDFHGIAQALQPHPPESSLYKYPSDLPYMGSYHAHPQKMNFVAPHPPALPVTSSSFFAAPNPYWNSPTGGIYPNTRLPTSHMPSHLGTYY
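His-tagged ERG Ets domain (1 uM in the protein solution; 300mM KCl, 50mM Tris-HCl, 1mM EDTA, 1mM DTT, pH 7.5) received compound, then a probe mix of 5 nM fluorescein-DNA and 100nM Texas-615-DNA. Fluorescence polarization was read for both dyes.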
Numbers without * were called inactive; ? = inconclusive; . = no result given; ! = not active in a repeat; [ ] = dose if it differs, or a comment. Unless noted, calls come from the whole dose curve; as a rule, active = well fitted curve in the direction sought with a large enough effect; inconclusive = small, poorly fitted or top-dose-only effect, or another doubt; inactive = no such curve, though single readings can be large; an effect the other way counts as inactive or inconclusive.

SMILES	Anesthetic bind	MmCpn inh	CCT modulator	ERG Ets-DNA blk
COC(=O)c1ccc(Nc2cc(C)nc3ccc(C)cc23)cc1	-0.4%	0.5%	-39.0*	-8.6%
O=C(CCc1ccccc1)Nc1cccc(S(=O)(=O)N2CCOCC2)c1	.	0.2%	-35.5*	-0.7%
COc1cccc(CNC(=O)Cn2nc(-c3ccc(Cl)cc3)ccc2=O)c1	6.31µM*!	-3.4%	0.8	4.8%
O=C(CSc1oc(-c2ccccc2)nc1S(=O)(=O)c1ccc(Cl)cc1)c1ccccc1	-9.6%	.	.	1.7%
CC(Oc1ccccc1)C(=O)N1CCN=C1SCc1ccccc1 (configuration not stated)	-6.8%	?	-41.6*	1.9%
Cc1ccc(-c2nc3c(C)cccn3c2Nc2ccccc2C)s1	42.0%	.	.	-7.7%
O=C(Cn1cc(C(F)(F)F)ccc1=O)N/N=C/c1ccc(O)cc1	-7.8%	3.6%	-39.0*	16.0%
CCc1ccccc1Nc1cc(C(=O)NCc2ccc(C)cc2)c2ccccc2n1	60.9%	.	.	2.8%
Nn1c(SCC(=O)Nc2ccc3c(c2)OCO3)nnc1C1CCCCC1	5.01µM*	.	-4.2	-1.3%
CN(C1=C(NC(=O)c2ccccc2)C(=O)c2ccccc2C1=O)C1CCS(=O)(=O)C1 (configuration not stated)	3.9%	-1.5%	-1.7	5.6%
Cc1nc(Nc2ccccc2F)c2oc3ccccc3c2n1	-8.1%	-0.7%	-49.2*	-2.9%
COCCCN1C(=O)C(=O)/C(=C(/O)c2ccc(S(=O)(=O)N3CCCCC3)cc2)C1c1cccc(OC)c1 (configuration not stated)	-5.5%	-1.6%	-83.7*	2.9%
O=C(CC1C(=O)NCCN1C/C=C/c1ccccc1)NCCc1ccncc1 (configuration not stated)	-8.8%	1.2%	-32.9*	-6.5%
CCc1nnc(NC(=O)CCC(=O)N2CCN(Cc3ccc(Cl)cc3)CC2)s1	-18.9%	-0.2%	-3.5	-5.1%
CN(C)c1ccc(-c2nc3ccc(Cl)cn3c2Nc2ccc3c(c2)OCCO3)cc1	?	.	.	-3.1%
Cc1ccc(S(=O)(=O)n2cc(C=O)c3ccccc32)cc1	-16.7%	2.1%	-1.8	10.0%
Cc1cc(-c2ccccc2)nc(SCC(=O)c2cccc([N+](=O)[O-])c2)n1	?	-0.5%	-0.1	-1.6%
CC1Sc2ccc(S(=O)(=O)N3CCC(C(=O)N(C)Cc4ccco4)CC3)cc2NC1=O (configuration not stated)	-22.1%	3.0%	1.5	20.3%
CCN1C(=O)[C@H]2[C@@H](c3ccc(-c4ccc(Cl)c(Cl)c4)c(OC)c3)N[C@@](Cc3ccccc3)(C(=O)OC)[C@H]2C1=O	.	-2.4%	-58.1*	-10.0%
COc1ccc2c(c1)CC(C(=O)NCCN1CCN(c3cccc(C)c3C)CC1)CO2 (configuration not stated)	-17.0%	.	.	-1.6%
CCN(CC)CCCNC(=O)c1nn(-c2cccc(OC)c2)c(=O)c2ccccc12	-10.0%	-0.6%	-75.6*	-7.8%
Cc1sc(NC(=O)CSc2nnc(-c3ccc(F)cc3)o2)c(C#N)c1C	?	0.0%	-50.1*	1.7%
Cc1cc2ccccc2n1CCNC(=O)c1ccc(Br)o1	-13.3%	?	-1.4	31.6µM*
CC/C(=N\NC(=O)c1nnn(-c2nonc2N)c1CN(C)c1ccccc1)c1ccccc1	-17.3%	1.0%	-67.1*	10.2%
COc1ccc(-c2cc(C(F)(F)F)nc(-n3cc(Br)cn3)n2)cc1	-11.9%	-1.9%	-0.6	-10.9%
SMILES	Anesthetic bind	MmCpn inh	CCT modulator	ERG Ets-DNA blk
NC(=O)C1CCN(c2nc(-c3cccc([N+](=O)[O-])c3)cs2)CC1	.	1.0%	.	.
COc1ccc(CN2C(=O)c3cccnc3C2Nc2ccc(OC)c(Cl)c2)cc1 (configuration not stated)	-19.3%	-10.9%	-70.9*	7.5%
CC1=C(/C=C/C(C)=C/C=C/C(C)=C/C(=O)O)C(C)(C)CCC1O (configuration not stated)	-17.2%	.	.	.
COc1ccc(CN2CCC3C=CCC(C(=O)O)C3C2=O)cc1OC (configuration not stated)	2.6%	.	.	.
O=C(NNC(=S)Nc1ccc(Cl)cc1)c1cccs1	-7.3%	-2.1%	-70.6*	-8.1%
COc1cc(C(=O)O[C@H]2C/C(C)=C/CC/C(C)=C/[C@@H](O)C2C(C)C)ccc1O (some centres not stated)	-15.2%	.	.	.
CCOc1ccc(NC(=O)c2c(NCc3sccc3C)sc3c2CCCCC3)cc1	?	.	.	0.0%
Cc1ccc(NC(=O)Cn2nc(C)c([N+](=O)[O-])c2C)cc1C	-5.2%	-3.7%	0.5	-1.3%
O=C1N[C@@H]2[C@H](CCCCC(=O)Oc3ccc([N+](=O)[O-])cc3)SC[C@H]2N1	-8.1%	.	.	.
O=C(CSc1ccccc1Cl)c1ccco1	25.1µM*	-1.8%	0.3	0.0%
CC1CCN(C(=O)COC(=O)CCCN2C(=O)c3cccc4cccc(c34)C2=O)CC1	?	2.5%	-94.2*	1.3%
CCN(CC)c1ccc(/C=C/c2cc(-c3ccccc3)c3ccccc3n2)cc1	9.7%	35.5µM*	1.2	10.4%
CCOc1ccccc1Nc1ccc2cc(S(=O)(=O)N3CCCCC3)ccc2n1	439.5%	.	.	-4.9%
COc1ccccc1NC(=O)c1c(C)nn(-c2ccccc2)c1Cl	2.0%	0.7%	-0.9	4.7%
Cc1ccc(-c2nnc(SCC(=O)Nc3sc(C)c(C)c3C#N)n2C)cc1	-6.5%	-1.5%	-1.0	-2.6%
CSc1nsc(SC)c1C(=O)Nc1ccc(C(C)(C)C)cc1	-13.1%	0.9%	1.7	-10.3%
O=C1OC2(c3ccc(O)cc3Oc3cc(O)ccc32)c2ccccc21	849.9%	.	.	.
COc1ccc(CNC(=O)C(NC(C)=O)C(=O)Nc2ccc(C(C)C)cc2)cc1 (configuration not stated)	-23.6%	-1.3%	-41.2*	5.2%
CC1Sc2n(c3ccccc3[n+]2C)N=C1c1ccccc1 (configuration not stated)	-15.0%	1.9%	-34.1*	-15.1%
CSc1nsc(SC)c1C(=O)NC(=O)Nc1cccnc1	41.5%	-0.5%	-42.4*	-7.8%
Cc1ccc(C)c(NC(=S)N(CCc2nc3cc(C)c(C)cc3[nH]2)Cc2cccnc2)c1	-7.2%	5.1%	-57.7*	.
CCOC(=O)N1CCN(C(=O)CN(c2ccccc2F)S(=O)(=O)c2ccc(C)cc2)CC1	-4.9%	.	.	-5.8%
COc1cc(C=O)ccc1OS(=O)(=O)c1ccccc1[N+](=O)[O-]	-12.2%	-1.1%	-42.4*	1.0%
CCS(=O)(=O)NCc1ccc2c(c1)cc(C)n2C	-7.9%	-5.5%	1.5	1.3%
COc1ccc(NC(=O)C2(C)CCN2C(=O)C(C)C)cc1F (configuration not stated)	.	.	-35.6*	.
C=CCN1C(=O)/C(=C/N(C)C)S/C1=N\S(=O)(=O)c1cccs1	.	.	1.1	.
O=C(Cn1nnc2c(cnn2-c2ccc(F)cc2)c1=O)OC1CCCCC1	12.6µM*	1.2%	0.3	-1.2%
COc1ccc(NC(=O)C(NC(C)=O)C(=O)NCc2ccccc2OC)cc1 (configuration not stated)	-2.1%	4.7%	-1.8	10.8%
Cn1cc(C(=O)C(=O)NCCc2ccccc2)c2ccccc21	?	2.5%	-50.8*	-3.5%
